Data reported in PubChem BioAssay AID1159580 (chemical genetic matrix, 2015).
About 2,000 (36%) of roughly 5,500 compounds were called active. Inconclusive results (about 18%) are left out. Rule as the data show it: active = normalized growth mostly below about 0.91 (no sharp cut-off); inconclusive = no clear call, values can overlap the other calls; inactive = mostly above about 0.92. The list shows a part of the results.

Test: chemical genetic growth profiling, strain panel (AID 1159580);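 also: tested at 20 µM; growth read once vehicle control cultures reached saturation at 30 °C; 1 = growth at the plate median or of vehicle wells; lower values mean less growth of the strain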
Details: growth OD

Measured: normalized growth

OC(c1cc(C(F)(F)F)nc2c(C(F)(F)F)cccc12)C1CCCCN1 (stereo not drawn)
inactive: S. cerevisiae deletion strains, locus YJR066W, strain TOR1, stronger effect = lower value 0.936 | S. cerevisiae deletion strains, locus YJR075W, strain HOC1, stronger effect = lower value 0.978 | S. cerevisiae deletion strains, locus YKL009W, strain mrt4, stronger effect = lower value 0.987 | S. cerevisiae deletion strains, locus YKL068W, stronger effect = lower value 0.99 | S. cerevisiae deletion strains, locus YKL085W, strain MDH1 (second series), stronger effect = lower value 0.989 | S. cerevisiae deletion strains, locus YKL085W, strain MDH1, stronger effect = lower value 0.989 | S. cerevisiae deletion strains, locus YKL160W, strain elf1, stronger effect = lower value 0.99 | S. cerevisiae deletion strains, locus YKL190W, strain CNB1, stronger effect = lower value 0.99 | S. cerevisiae deletion strains, locus YKR001C, strain vps1, stronger effect = lower value 1 | S. cerevisiae deletion strains, locus YKR026C, strain gcn3, stronger effect = lower value 1.01 | S. cerevisiae deletion strains, locus YKR091W, strain srl3, stronger effect = lower value 1 | S. cerevisiae deletion strains, locus YLL001W, strain dnm1, stronger effect = lower value 1 | S. cerevisiae deletion strains, locus YLL026W, stronger effect = lower value 1.01 | S. cerevisiae deletion strains, locus YLL041C, strain sdh2, stronger effect = lower value 1.02 | S. cerevisiae deletion strains, locus YLR027C, strain aat2, stronger effect = lower value 0.996 | S. cerevisiae deletion strains, locus YLR039C, strain RIC1, stronger effect = lower value 1.12 | S. cerevisiae deletion strains, locus YLR058C, strain SHM2, stronger effect = lower value 0.991 | S. cerevisiae deletion strains, locus YLR102C, strain apc9, stronger effect = lower value 0.991 | S. cerevisiae deletion strains, locus YLR113W, strain HOG1, stronger effect = lower value 0.93 | S. cerevisiae deletion strains, locus YLR221C, strain rsa3, stronger effect = lower value 1.02 | S. cerevisiae deletion strains, locus YLR258W, strain gsy2, stronger effect = lower value 1.01 | S. cerevisiae deletion strains, locus YLR262C, strain YPT6 (second series), stronger effect = lower value 1.11 | S. cerevisiae deletion strains, locus YLR262C, strain YPT6, stronger effect = lower value 1.15 | S. cerevisiae deletion strains, locus YLR268W, strain sec22, stronger effect = lower value 0.975 | S. cerevisiae deletion strains, locus YLR320W, strain mms22, stronger effect = lower value 1.01 | S. cerevisiae deletion strains, locus YLR330W, strain CHS5, stronger effect = lower value 0.992 | S. cerevisiae deletion strains, locus YLR342W, strain FKS1 (second series), stronger effect = lower value 0.962 | S. cerevisiae deletion strains, locus YLR342W, strain FKS1, stronger effect = lower value 1.01 | S. cerevisiae deletion strains, locus YLR357W, strain rsc2, stronger effect = lower value 1.09 | S. cerevisiae deletion strains, locus YLR370C, strain arc18, stronger effect = lower value 1 | S. cerevisiae deletion strains, locus YLR371W, strain rom2, stronger effect = lower value 0.988 | S. cerevisiae deletion strains, locus YLR384C, strain iki3, stronger effect = lower value 1.01 | S. cerevisiae deletion strains, locus YLR418C, strain cdc73, stronger effect = lower value 0.931 | S. cerevisiae deletion strains, locus YML016C, strain PPZ1, stronger effect = lower value 0.989 | S. cerevisiae deletion strains, locus YML032C, strain rad52, stronger effect = lower value 0.978 | S. cerevisiae deletion strains, locus YML120C, strain ndi1, stronger effect = lower value 1 | S. cerevisiae deletion strains, locus YML124C, strain tub3, stronger effect = lower value 0.99 | S. cerevisiae deletion strains, locus YMR058W, strain fet3, stronger effect = lower value 0.997 | S. cerevisiae deletion strains, locus YMR078C, strain ctf18, stronger effect = lower value 0.994 | S. cerevisiae deletion strains, locus YMR125W, strain sto1, stronger effect = lower value 1 | S. cerevisiae deletion strains, locus YMR129W, stronger effect = lower value 0.997 | S. cerevisiae deletion strains, locus YMR205C, strain PFK2, stronger effect = lower value 1.01 | S. cerevisiae deletion strains, locus YMR223W, strain ubp8, stronger effect = lower value 0.973 | S. cerevisiae deletion strains, locus YMR231W, strain pep5, stronger effect = lower value 1.01 | S. cerevisiae deletion strains, locus YMR307W, strain GAS1, stronger effect = lower value 0.869 | S. cerevisiae deletion strains, locus YNL067W, strain RPL9B, stronger effect = lower value 0.981 | S. cerevisiae deletion strains, locus YNL071W, strain lat1, stronger effect = lower value 1.02 | S. cerevisiae deletion strains, locus YNL183C, strain NPR1, stronger effect = lower value 0.93 | S. cerevisiae deletion strains, locus YNL209W, strain ssb2, stronger effect = lower value 0.996 | S. cerevisiae deletion strains, locus YNL233W, strain BNI4, stronger effect = lower value 0.959 | S. cerevisiae deletion strains, locus YNL248C, strain rpa49, stronger effect = lower value 0.999 | S. cerevisiae deletion strains, locus YNL250W, strain rad50, stronger effect = lower value 0.986 | S. cerevisiae deletion strains, locus YNL271C, strain bni1, stronger effect = lower value 0.985 | S. cerevisiae deletion strains, locus YNL298W, strain CLA4, stronger effect = lower value 0.995 | S. cerevisiae deletion strains, locus YNL307C, strain MCK1, stronger effect = lower value 0.992 | S. cerevisiae deletion strains, locus YNL322C, strain KRE1 (second series), stronger effect = lower value 0.988 | S. cerevisiae deletion strains, locus YNL322C, strain KRE1, stronger effect = lower value 0.987 | S. cerevisiae deletion strains, locus YNR049C, strain mso1, stronger effect = lower value 1.01 | S. cerevisiae deletion strains, locus YNR052C, strain pop2, stronger effect = lower value 0.99 | S. cerevisiae deletion strains, locus YOL006C, strain TOP1, stronger effect = lower value 0.993 | S. cerevisiae deletion strains, locus YOL012C, strain htz1 0.986 | S. cerevisiae deletion strains, locus YOL147C, strain pex11, stronger effect = lower value 1.01 | S. cerevisiae deletion strains, locus YOR001W, strain rrp6, stronger effect = lower value 0.999 | S. cerevisiae deletion strains, locus YOR061W, strain CKA2, stronger effect = lower value 0.991 | S. cerevisiae deletion strains, locus YOR069W, strain VPS5, stronger effect = lower value 0.997 | S. cerevisiae deletion strains, locus YOR070C, strain gyp1, stronger effect = lower value 1.01 | S. cerevisiae deletion strains, locus YOR080W, strain dia2, stronger effect = lower value 1.02 | S. cerevisiae deletion strains, locus YOR083W, strain WHI5, stronger effect = lower value 1.03 | S. cerevisiae deletion strains, locus YOR106W, strain vam3, stronger effect = lower value 1.02 | S. cerevisiae deletion strains, locus YOR136W, strain idh2, stronger effect = lower value 0.988 | S. cerevisiae deletion strains, locus YOR144C, strain elg1, stronger effect = lower value 0.991 | S. cerevisiae deletion strains, locus YOR184W, strain ser1, stronger effect = lower value 0.997 | S. cerevisiae deletion strains, locus YOR231W, strain MKK1, stronger effect = lower value 0.959 | S. cerevisiae deletion strains, locus YOR265W, strain rbl2, stronger effect = lower value 1 | S. cerevisiae deletion strains, locus YOR270C, strain vph1, stronger effect = lower value 1.04 | S. cerevisiae deletion strains, locus YOR290C, strain snf2, stronger effect = lower value 0.991 | S. cerevisiae deletion strains, locus YOR316C, strain cot1, stronger effect = lower value 0.994 | S. cerevisiae deletion strains, locus YPL051W, strain arl3, stronger effect = lower value 1.01 | S. cerevisiae deletion strains, locus YPL078C, strain atp4, stronger effect = lower value 1 | S. cerevisiae deletion strains, locus YPL106C, strain sse1, stronger effect = lower value 0.999 | S. cerevisiae deletion strains, locus YPL240C, strain hsp82, stronger effect = lower value 1 | S. cerevisiae deletion strains, locus YPL256C, strain CLN2, stronger effect = lower value 0.946 | S. cerevisiae deletion strains, locus YPR119W, strain clb2, stronger effect = lower value 0.99 | S. cerevisiae deletion strains, locus YPR141C, strain kar3, stronger effect = lower value 0.988 | S. cerevisiae deletion strains, locus YPR163C, strain tif3, stronger effect = lower value 0.999 | S. cerevisiae deletion strains, locus YPR167C, strain met16, stronger effect = lower value 0.993 | S. cerevisiae deletion strains, strain wtn01, stronger effect = lower value 0.96 | S. cerevisiae strains, strain wild type, stronger effect = lower value 0.983
